These results are taken from PubChem BioAssay.

Experiment [1] can be described thus: small molecules captured by biotinylated probe aFSTL3 – biochemical, small-molecule microarray, fluorescence 635/667, stem cell growth factor project, primary screen (AID 1064).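 Further: measures binding of the biotinylated anti-FSTL3 antibody to printed compounds.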 The conditions noted are these: higher = more signal.
Experiment [2] is described as follows: binders from COS7 lysate, DM2A8 probe, primary screen, torsin A project, cell lysate, small-molecule microarray, fluorescence 635/667 (AID 1065). The conditions noted are these: higher = more signal, COS7 lysate expressing mutant human TOR1A.
The nature of experiment [3]: small molecules captured by biotinylated probe aFGF2 – biochemical, small-molecule microarray, fluorescence 635/667, stem cell growth factor project, primary screen (AID 1067).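 Further: measures binding of biotinylated aFGF2 protein to printed compounds on slides; z-score merges feature fluorescence and signal-to-noise across triplicate slides.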 The conditions noted are these: higher = more signal.
The nature of experiment [4]: small molecules captured by biotinylated probe aFGF10 – biochemical, small-molecule microarray, fluorescence 635/667, stem cell growth factor project, primary screen (AID 1071).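 Further: score merges 667 nm spot intensity and signal to noise from triplicate slides.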 The conditions noted are these: higher = more signal.
The target in experiment [5] is Neurogenic locus notch homolog protein 2 (Homo sapiens) (UniProt Q04721). The experiment is described as follows: small molecules binding Notch2 protein – biochemical, small-molecule microarray, 635 nm fluorescence, stem cell growth factors, primary screen (AID 1073). The conditions noted are these: higher = more signal.
Experiment [6] concerns the target Pro-neuregulin-1, membrane-bound isoform (Homo sapiens) (UniProt Q02297). The experiment in a line: small molecules binding neuregulin-1 protein – biochemical, small-molecule microarray, fluorescence 635/667, psychiatric disease protein project, primary screen (AID 1075).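 Further: score combines 667 nm spot fluorescence with signal to noise.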 The conditions noted are these: NRG1 binding, 635 nm fluorescence, higher = more signal.
For experiment [7], the system named is Neuregulin-1 EGF-like domain. The experiment in a line: small molecules binding NRG1 EGF domain – biochemical, small-molecule microarray, 635 nm fluorescence, primary screen (AID 1081).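 Further: binding of the protein to compounds printed on small-molecule microarray slides.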 The conditions noted are these: higher = more signal.
Experiment [8] can be described thus: FRG1 expression reporter modulators in myotubes – cell-based, C2C12 myotubes, firefly/Renilla luciferase, luminescence, FRG1 inhibition for FSHD, primary screen (AID 1084). The conditions noted are these: FRG1 promoter luciferase, higher = more signal, called active from +8 up or from −8 down.
Experiment [9] is described as follows: small molecules captured by biotinylated probe aFST – biochemical, small-molecule microarray, fluorescence 635/667, stem cell growth factor project, primary screen (AID 1086).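 Further: score merges 667 nm fluorescence with signal-to-noise of each printed compound spot.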 The conditions noted are these: higher = more signal.
Experiment [10] in a line: binders of probe aHhip on microarray, primary screen, stem cell growth factor project, biochemical, small-molecule microarray, fluorescence 635/667 (AID 1087).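 Further: score merges spot fluorescence at 667nm with spot signal to noise ratio.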 The conditions noted are these: higher = more signal.
Experiment [11] concerns PRMT1 (protein arginine N-methyltransferase 1). The experiment in a line: small molecules binding arginine methyltransferase PRMT1 – biochemical, small-molecule microarray, 635 nm fluorescence, primary screen (AID 1088).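 Further: binding of Prmt1 protein to compounds spotted on small-molecule microarray slides.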 The conditions noted are these: higher = more signal.
Experiment [12] is described as follows: growth effects on S. cerevisiae YJM789 – YJM789 clinical isolate, OD600, 24 h, basal, primary screen (AID 1089).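 Further: growth of clinical yeast isolate S. cerevisiae YJM 789 seeded 1000 cells per well; test concentration not given here.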 The conditions noted are these: higher = more signal, called active from +8 up or from −8 down.
A short description of experiment [13]: S. pombe growth modifiers, basal conditions – strain 972, OD600, 24 h, no modulator, primary screen (AID 1090).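 Further: basal condition with compound alone and no growth modifier present; test concentration not given here.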 The conditions noted are these: S. pombe 972 growth, higher = more signal, called active from +8 up or from −8 down.
Experiment [14] can be described thus: budding yeast growth modifiers under rapamycin – strain BY4716, OD600, 96 h, primary screen (AID 1091). Further: test concentration not given here. The conditions noted are these: S. cerevisiae BY4716 + rapamycin, higher = more signal, called active from +8 up or from −8 down.
Experiment [15] has as its target Torsin-1A-interacting protein 2 (Homo sapiens) (UniProt Q8NFQ8). The experiment in a line: small molecules binding lysate-expressed LULL1 – cell lysate, human LULL1 lysate, 635/667 nm fluorescence, primary screen (AID 1092).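 Further: score merges per-feature 667 nm fluorescence with signal-to-noise.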 The conditions noted are these: small-molecule microarray, hLULL1 lysate binding, 635 nm fluorescence; higher = more signal.
Experiment [16] in a line: optical density change of DRC41 E. coli – strain DRC41, OD650, 24 h, E. coli filamentation project, primary screen (AID 1093).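 Further: MC1000 strain lacking acrAB efflux and sulA so SOS filamentation is blocked; test concentration not given here.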 The conditions noted are these: E. coli DRC41 growth, higher = more signal, called active from +8 up or from −8 down.
A short description of experiment [17]: probe aLefty2 binding to arrayed compounds – biochemical, biotinylated probe, 635/667 nm fluorescence, primary screen (AID 1094).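 Further: score merges spot fluorescence near 667 nm with spot signal-to-noise ratio.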 The conditions noted are these: small-molecule microarray, higher = more signal.
Experiment [18] deals with Noggin (protein binding on small-molecule microarray). The experiment in a line: small molecules binding Noggin protein – biochemical, 635/667 nm fluorescence, primary screen (AID 1095).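 Further: score merges 667 nm feature fluorescence with signal to noise over triplicate slides.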 The conditions noted are these: 635 nm fluorescence, higher = more signal.
Experiment [19] deals with Neurogenic locus notch homolog protein 3 (Homo sapiens) (UniProt Q9UM47). The experiment is described as follows: small molecules binding NOTCH3 protein – biochemical, 635/667 nm fluorescence, primary screen (AID 1096). The conditions noted are these: small-molecule microarray, 635 nm fluorescence, higher = more signal.
Experiment [20] is described as follows: probe aEGFR binding to arrayed compounds – biochemical, biotinylated probe, 635/667 nm fluorescence, primary screen (AID 1097).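 Further: probe is a biotinylated anti-EGFR antibody binding compounds printed on slides; score combines fluorescence near 667 nm and signal to noise of each spot.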 The conditions noted are these: small-molecule microarray, higher = more signal.

Active and inactive are the calls of the source.

Neurogenic locus notch homolog protein 2 (Homo sapiens), sequence (Q04721 whole entry, looked up, canonical isoform): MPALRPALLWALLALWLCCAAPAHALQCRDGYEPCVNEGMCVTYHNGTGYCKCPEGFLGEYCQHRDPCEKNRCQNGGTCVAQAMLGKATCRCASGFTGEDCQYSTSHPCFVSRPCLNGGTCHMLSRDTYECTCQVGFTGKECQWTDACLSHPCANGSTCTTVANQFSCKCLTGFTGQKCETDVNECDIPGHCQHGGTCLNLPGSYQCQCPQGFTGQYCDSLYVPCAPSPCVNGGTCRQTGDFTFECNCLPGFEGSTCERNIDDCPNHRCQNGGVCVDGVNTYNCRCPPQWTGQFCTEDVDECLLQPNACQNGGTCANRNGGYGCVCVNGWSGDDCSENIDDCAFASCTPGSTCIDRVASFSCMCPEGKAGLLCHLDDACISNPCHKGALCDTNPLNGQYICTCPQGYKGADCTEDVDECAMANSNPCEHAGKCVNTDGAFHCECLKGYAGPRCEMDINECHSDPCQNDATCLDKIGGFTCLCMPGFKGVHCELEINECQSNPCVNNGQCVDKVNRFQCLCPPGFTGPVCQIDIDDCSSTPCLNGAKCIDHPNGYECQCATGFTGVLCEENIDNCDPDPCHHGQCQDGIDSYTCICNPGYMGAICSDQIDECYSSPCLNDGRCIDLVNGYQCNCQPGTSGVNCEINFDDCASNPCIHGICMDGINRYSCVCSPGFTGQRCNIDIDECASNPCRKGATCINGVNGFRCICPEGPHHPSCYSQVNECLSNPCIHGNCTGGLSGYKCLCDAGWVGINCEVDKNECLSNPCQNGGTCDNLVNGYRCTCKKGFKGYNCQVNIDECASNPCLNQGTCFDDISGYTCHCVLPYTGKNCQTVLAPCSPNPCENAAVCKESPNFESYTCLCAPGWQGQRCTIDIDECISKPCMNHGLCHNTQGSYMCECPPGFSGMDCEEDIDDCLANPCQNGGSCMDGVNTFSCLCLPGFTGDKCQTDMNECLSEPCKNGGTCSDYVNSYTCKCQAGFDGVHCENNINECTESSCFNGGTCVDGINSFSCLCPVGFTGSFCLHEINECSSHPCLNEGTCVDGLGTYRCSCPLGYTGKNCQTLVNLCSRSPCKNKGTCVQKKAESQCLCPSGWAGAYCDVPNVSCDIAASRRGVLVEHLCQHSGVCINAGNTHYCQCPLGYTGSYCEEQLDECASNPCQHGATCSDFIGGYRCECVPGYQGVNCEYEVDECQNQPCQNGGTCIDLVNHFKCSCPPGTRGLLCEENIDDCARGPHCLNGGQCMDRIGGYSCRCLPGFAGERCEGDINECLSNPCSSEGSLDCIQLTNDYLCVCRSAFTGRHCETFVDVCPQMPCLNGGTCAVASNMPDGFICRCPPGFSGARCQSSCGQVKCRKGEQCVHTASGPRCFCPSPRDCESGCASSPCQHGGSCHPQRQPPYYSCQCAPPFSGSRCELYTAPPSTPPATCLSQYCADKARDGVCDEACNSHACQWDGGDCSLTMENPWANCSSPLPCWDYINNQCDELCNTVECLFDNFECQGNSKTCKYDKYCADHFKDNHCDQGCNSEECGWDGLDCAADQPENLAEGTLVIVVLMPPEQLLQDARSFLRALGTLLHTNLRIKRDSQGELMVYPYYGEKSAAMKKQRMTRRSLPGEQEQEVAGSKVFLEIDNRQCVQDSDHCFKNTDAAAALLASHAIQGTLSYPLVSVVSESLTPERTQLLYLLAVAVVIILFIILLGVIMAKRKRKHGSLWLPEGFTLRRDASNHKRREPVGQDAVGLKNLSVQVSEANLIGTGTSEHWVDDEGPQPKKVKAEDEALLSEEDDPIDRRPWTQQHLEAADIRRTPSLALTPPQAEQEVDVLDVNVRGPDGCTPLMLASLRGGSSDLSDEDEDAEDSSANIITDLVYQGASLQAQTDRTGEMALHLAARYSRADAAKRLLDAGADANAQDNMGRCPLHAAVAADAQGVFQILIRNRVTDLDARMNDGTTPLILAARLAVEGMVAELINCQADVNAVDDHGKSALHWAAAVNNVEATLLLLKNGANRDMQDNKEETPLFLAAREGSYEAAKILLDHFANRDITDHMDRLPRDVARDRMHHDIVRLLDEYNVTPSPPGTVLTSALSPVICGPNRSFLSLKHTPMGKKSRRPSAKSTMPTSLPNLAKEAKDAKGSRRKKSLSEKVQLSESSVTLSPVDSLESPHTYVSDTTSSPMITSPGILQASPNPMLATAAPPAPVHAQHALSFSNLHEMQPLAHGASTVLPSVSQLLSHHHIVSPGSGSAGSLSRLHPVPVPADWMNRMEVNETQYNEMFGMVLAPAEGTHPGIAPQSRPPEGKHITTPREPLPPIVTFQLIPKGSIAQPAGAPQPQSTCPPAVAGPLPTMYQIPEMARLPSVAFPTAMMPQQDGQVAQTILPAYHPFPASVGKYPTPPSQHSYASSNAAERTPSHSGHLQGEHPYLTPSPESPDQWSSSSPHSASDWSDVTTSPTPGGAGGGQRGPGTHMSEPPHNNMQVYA
Torsin-1A-interacting protein 2 (Homo sapiens), sequence (Q8NFQ8 whole entry, looked up): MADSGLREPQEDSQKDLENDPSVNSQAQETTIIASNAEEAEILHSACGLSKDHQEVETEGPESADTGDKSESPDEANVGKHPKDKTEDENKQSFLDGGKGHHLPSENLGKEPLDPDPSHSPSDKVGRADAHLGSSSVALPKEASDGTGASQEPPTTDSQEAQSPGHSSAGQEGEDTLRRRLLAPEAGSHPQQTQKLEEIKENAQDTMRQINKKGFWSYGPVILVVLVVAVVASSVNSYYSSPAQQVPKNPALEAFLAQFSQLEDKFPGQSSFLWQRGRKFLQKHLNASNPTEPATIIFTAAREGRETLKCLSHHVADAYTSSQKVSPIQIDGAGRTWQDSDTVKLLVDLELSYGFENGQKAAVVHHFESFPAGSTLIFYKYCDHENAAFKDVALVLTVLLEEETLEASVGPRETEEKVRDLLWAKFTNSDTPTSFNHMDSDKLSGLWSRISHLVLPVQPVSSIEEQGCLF
Pro-neuregulin-1, membrane-bound isoform (Homo sapiens), sequence (Q02297 whole entry, looked up, the tested form may be a part, canonical isoform): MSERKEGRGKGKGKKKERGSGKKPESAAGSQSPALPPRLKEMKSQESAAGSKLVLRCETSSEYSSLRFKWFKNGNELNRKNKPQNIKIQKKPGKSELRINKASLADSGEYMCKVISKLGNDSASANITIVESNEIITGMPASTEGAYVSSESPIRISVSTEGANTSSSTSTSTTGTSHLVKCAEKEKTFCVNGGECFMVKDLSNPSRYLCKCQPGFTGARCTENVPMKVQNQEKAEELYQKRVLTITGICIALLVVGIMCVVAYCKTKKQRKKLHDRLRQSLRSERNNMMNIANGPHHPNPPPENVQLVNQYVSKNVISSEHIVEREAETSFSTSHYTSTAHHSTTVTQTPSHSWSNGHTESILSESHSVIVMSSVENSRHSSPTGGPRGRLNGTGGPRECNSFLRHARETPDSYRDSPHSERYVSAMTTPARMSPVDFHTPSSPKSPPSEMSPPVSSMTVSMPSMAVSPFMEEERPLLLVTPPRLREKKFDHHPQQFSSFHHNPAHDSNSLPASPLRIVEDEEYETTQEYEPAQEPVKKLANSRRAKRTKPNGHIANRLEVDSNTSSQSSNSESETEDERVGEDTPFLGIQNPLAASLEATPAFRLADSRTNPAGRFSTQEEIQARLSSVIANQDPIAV

For the compound `COCCOC(=O)N1C(=O)[C@@]2(c3cc(C#CCNC(N)=O)ccc31)[C@H](C(N)=O)[C@H]1C(=O)O[C@H](c3ccccc3)[C@H](c3ccccc3)N1[C@@H]2c1ccc(O)cc1`, the composite z-score in experiment [1] was -0.0585; in [2], 0.0947; in [3], -0.0899; in [4] it was 0.29; in [5], -0.148; in [6], 0.0637. Besides, the composite z-score in [7] was 0.235; in experiment [9] it was 0.0377; in experiment [10], -0.287; in experiment [11] it was 0.46; in [15] it was 0.634; in experiment [17], 0.0362. Also, the results for the composite z-score in experiment [18], in experiment [19] and in [20] were 0.173, -0.564 and -0.0828, respectively. Also, the z-score in [8] is -0.329 (inactive); in [12], 0.898 (inactive); in experiment [13], -0.173 (inactive); in experiment [14] it was 0.449 (inactive); in [16], 1.19 (inactive).
`COC(=O)[C@@]1(Cc2ccc(F)cc2)[C@H]2c3cc(C(=O)N(C)C)n(CCF)c3C[C@H]2CN1C(=O)c1ccccc1`: the composite z-score in [1] was 0.267; in experiment [2], 0.0612; in experiment [3] it was 0.131; in experiment [4] it was 0.623; in experiment [5] it was 1.22; in [6], 1.83. Also, the composite z-score in [7] is 1.06; in experiment [9], 0.329; in experiment [10], 0.0274; in experiment [11], -0.0162; in experiment [15], 2.35; in experiment [17], 0.265. Also, the figures for the composite z-score in experiment [18], in experiment [19] and in experiment [20] were 0.104, -0.0282 and -0.0896, respectively. Also, the z-score in [8] is -1.3 (inactive); in [12], -2.02 (inactive); in experiment [13], 0.287 (inactive); in experiment [14] it was -0.318 (inactive); in experiment [16], 1.25 (inactive).
`CN1C(=O)C2C=CC(C(O)c3ccc([N+](=O)[O-])cc3)N(Nc3ccccc3)C2C1=O` (stereo not given): the composite z-score is -0.001 in [1]; 0.135 in experiment [2]; 0.235 in experiment [3]; 0.889 in [4]; 1.62 in experiment [5]; 1.75 in experiment [6]. The composite z-score in experiment [7] was 1.16; in [9] it was 0.955; in experiment [10], -0.156; in [11], 1.38; in experiment [15], 3.25; in experiment [17], 0.222. In addition, the composite z-score is -0.0487 in [18], 1.03 in [19] and 0.0089 in experiment [20]. Besides, the z-score in experiment [8] was -0.439 (inactive); in [12], 0.439 (inactive); in experiment [13], -0.184 (inactive); in [14] it was 0.315 (inactive); in [16] it was -1.69 (inactive).
For `COc1ccc([Si](C)(C)[C@H]2[C@H](CC(=O)N3CCC[C@H]3CO)O[C@@]3(C(=O)N(C)c4c(Br)cc(C)cc43)[C@@H]2C)cc1`, the composite z-score came to 0.536 in [1]; 1.88 in [2]; 0.336 in experiment [3]; 1.04 in experiment [4]; 0.284 in experiment [5]; 2.51 in experiment [6]. Further, the composite z-score in experiment [7] is 1.41; in experiment [9], 1.12; in experiment [10], 0.104; in [11], 1.54; in [15] it was 3.42; in experiment [17] it was 0.412. Besides, the composite z-score in experiment [18] is 2.05; in experiment [19], 0.498; in experiment [20], 0.459. Also, the z-score in experiment [8] is -1.39 (inactive); in [12] it was -0.749 (inactive); in experiment [13] it was -0.108 (inactive); in experiment [14], -0.385 (inactive); in experiment [16], -0.2 (inactive).
Consider `COC(=O)[C@@]1(Cc2ccc(OC)cc2)[C@H]2c3cc(C(=O)N(C)C)n(Cc4c(CO)[nH]cc(C)c4=O)c3C[C@H]2CN1C(=O)c1ccccc1`, for which the composite z-score in experiment [1] is 0.466; in experiment [2], 0.249; in experiment [3], -0.015; in experiment [4] it was -0.112; in experiment [5], 1.56; in experiment [6] it was 2.09. For the same compound, the composite z-score in [7] is 1.37; in [9], 1.47; in experiment [10], 1.81; in [11], -0.922; in [15] it was 3.22; in [17] it was 0.334. Moreover, the values for the composite z-score in experiment [18], in experiment [19] and in [20] were 0.0072, 0.0193 and 0.215, respectively. For the same compound, the z-score is 2.07 (inactive) in experiment [8]; 0.0886 (inactive) in experiment [12]; 0.95 (inactive) in experiment [13]; -0.622 (inactive) in experiment [14]; -1.28 (inactive) in experiment [16].
Turning to `COC(=O)C[C@H]1O[C@]2(C(=O)N(C)c3ccccc32)[C@@H](C)[C@@H]1[Si](C)(C)c1ccccc1`, the composite z-score in experiment [1] is -0.486; in [2], 0.0686; in [3] it was -0.0767; in experiment [4], 0.351; in experiment [5], 0.731; in experiment [6], 0.033. Besides, the composite z-score turned out to be 0.854 in experiment [7]; 0.333 in [9]; 0.357 in experiment [10]; 1.17 in [11]; 0.687 in experiment [15]; 0.0718 in [17]. Further, the composite z-score was 1.23 in experiment [18], 1.08 in experiment [19] and -0.0675 in experiment [20]. In addition, the z-score in [8] was -2.11 (inactive); in experiment [12] it was -4.03 (inactive); in experiment [13], -5.37 (inactive); in [14] it was -2.45 (inactive); in experiment [16], 0.23 (inactive).
For the compound `C=C[C@@H](CO)NS(=O)(=O)c1ccc(Br)cc1`, the composite z-score in [1] is 0.265; in experiment [2], -0.066; in experiment [3] it was -0.22; in experiment [4], -0.426; in experiment [5], -1.14; in experiment [6], -0.361. The composite z-score in [7] was -0.14; in experiment [9] it was -0.257; in experiment [10], -0.156; in experiment [11], -0.635; in experiment [15] it was -0.361; in experiment [17], -0.24. In addition, the composite z-score in experiment [18] was -0.275; in experiment [19], -1.85; in [20] it was -0.164. Moreover, the z-score is -1.84 (inactive) in [8]; -3.08 (inactive) in [12]; -3.63 (inactive) in [13]; -1.27 (inactive) in experiment [14]; 3.54 (inactive) in [16].
For `CCc1cccc(NC(=O)O[C@H]2[C@H](OC(=O)Nc3ccccc3-c3ccccc3)[C@H](OC(=O)Nc3ccccc3-c3ccccc3)[C@@H](OC)O[C@@H]2CO)c1`, the composite z-score is -0.189 in [1]; 0.42 in experiment [2]; 0.155 in experiment [3]; 0.576 in experiment [4]; 1.54 in experiment [5]; 1.48 in experiment [6]. Also, the composite z-score was 1.11 in experiment [7]; 1.14 in experiment [9]; -0.214 in experiment [10]; 1.55 in [11]; 2.91 in experiment [15]; 0.229 in experiment [17]. The composite z-score in [18] is 1.48; in experiment [19], 1.05; in experiment [20], -0.0232. Also, the z-score in experiment [8] was -0.714 (inactive); in experiment [12], 1.95 (inactive); in experiment [13], 1.31 (inactive); in experiment [14], 0.423 (inactive); in experiment [16], -1.08 (inactive).
Regarding `CC1(C)OB(/C=C\CC(OC(=O)c2ccncc2)c2ccccc2)OC1(C)C` (stereo not given), the composite z-score in experiment [1] is 2.93; in experiment [2] it was 0.214; in experiment [3], 0.0262; in experiment [4] it was -1.4; in [5], -1.48; in experiment [6] it was 0.852. For the same compound, the composite z-score in [7] is 0.181; in experiment [9], -0.0939; in experiment [10], -0.0296; in experiment [11] it was -0.477; in experiment [15] it was 0.962; in experiment [17], 1.22. Moreover, the values for the composite z-score in [18], in [19] and in experiment [20] were -1.92, -1.73 and -0.244, respectively. In addition, the z-score in [8] was 1.99 (inactive); in experiment [12] it was -1.7 (inactive); in experiment [13], -1.3 (inactive); in [14], 1.99 (inactive); in experiment [16], 1.04 (inactive).
